# Assay results reported in PubChem BioAssay.
# This is one part of the list. The source made the active and inactive calls.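 The calls were made as follows, unless noted: active = signal rise of 40% or more at 20 µM, treated as a fluorescence artifact; inactive = the rest.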
# How the values were obtained:
# [1] = inhibition of Brca1/Bard1 split-luciferase complementation, confirmation, counter-screen for Mdm2/MdmX interaction inhibitor project, luminescence, single concentration (AID 504668; call rule not given here); conditions: Brca1/Bard1 bimolecular luciferase complementation counterscreen, at 8 µM, stronger effect = higher value
# [2] = HIF-2a reporter inhibitor retest, confirmation, luminescence, 786-0 RCC cells (AID 651580;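 active = mean inhibition across four replicates of at least 40 percent at the single tested concentration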); conditions: HIF-2a luciferase reporter luminescence, overnight, at 18.8 µM, stronger effect = higher value
# [3] = HIF-1a luciferase reporter signal reduction – MiaPaCa-2 cells, single concentration, counter-screen for HIF-2a inhibitor project, confirmation (AID 651589;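 active = mean inhibition of the reporter signal across four replicates at the single tested dose of 50% or more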); conditions: MiaPaCa-2 HIF-1a luciferase reporter, desferoxamine, overnight; at 18.8 µM; stronger effect = higher value
# [4] = target: Carboxy-terminal domain RNA polymerase II polypeptide A small phosphatase 1 (Homo sapiens) (UniProt Q9GZU7); assay: Scp-1 binding by thermal shift, confirmation, orthogonal assay for Scp-1 inhibitor project, biophysical, differential scanning fluorimetry (AID 540329;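 active = substances whose mean melting-temperature shift, as a percentage of the reference inhibitor's shift, reaches about 5.3%, limit read from the data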;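 also: 0% = Tm of DMSO wells and 100% = Tm with sodium orthovanadate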); conditions: Recombinant SCP1, Sypro Orange thermal shift Tm; at 40 µM; stronger effect = higher value
# [5] = inhibitors of PAF-induced NF-kB signaling, retest, confirmation, cell-based, GFP fluorescence, single concentration (AID 602472; in the data active = inhibition above about 40%;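 also: stimulus PAF is a Pseudomonas aeruginosa filtrate and not platelet activating factor; plate controls were DMSO wells with stimulus for no effect and unstimulated DMSO wells for full effect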); conditions: KKLEB CF airway cells, overnight, at 5 µM, stronger effect = higher value
# [6] = inhibitors of PAF-induced NFkB signaling in CF airway cells, dose response, cell-based, uHTS hits, panel, cytotoxicity readout (AID 624344); conditions: CF bronchial epithelial cells, PAF-induced NFkB reporter inhibition, with PAF, run 1; at 79 µM (top of the series) unless noted
# [7] = as above; conditions: CF bronchial epithelial cells, PAF-induced NFkB reporter inhibition, with PAF, run 2; at 79 µM (top of the series) unless noted
# [8] = target: COP9 signalosome complex subunit 5 (Homo sapiens) (UniProt Q92905); assay: Csn5 deneddylation inhibitors, confirmation, biochemical, fluorescence polarization, single concentration, SCF-Nedd8OG substrate (AID 720654; in the data active = inhibition above about 50%;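 also: 0% = DMSO with enzyme and 100% = no enzyme wells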); conditions: Csn5 deneddylation of SCF-Nedd8OG, 90 min, at 16.6 µM, stronger effect = higher value
# [9] = target: 72 kDa type IV collagenase (Homo sapiens) (UniProt P08253); assay: MMP-2 protease inhibition counter-screen, confirmation, counter-screen for CSN deneddylation inhibitor project, biochemical, fluorescence, single concentration (AID 720655;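 active = corrected plate-normalized z-score of 5 or more, or -5 or less, or inhibition of 15% or more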;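 also: plate controls were DMSO wells with enzyme for no effect and buffer wells lacking MMP-2 for full effect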); conditions: recombinant MMP-2, FRET substrate fluorescence, 60 min; at 16.6 µM
# Prothrombin (Bos taurus) = Prothrombin (Bos taurus) (UniProt P00735); assay: bovine thrombin inhibition counter-screen, confirmation, counter-screen for CSN deneddylation inhibitor project, biochemical, fluorescence polarization, single concentration (AID 720656;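 active = inhibition at or above a set limit, with a fluorescence interference ratio between 0.5 and a set maximum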); conditions: bovine thrombin cleavage of Ub4-pepOG, at 16.6 µM, stronger effect = higher value
# Rat fibroblasts (CREF) [10] = assay: Peg3 promoter luciferase inhibitors, potency, dose response, cell-based, HeLa, CREF/GAPDH counter-screen panel (AID 624167); conditions: CREF/GAPDH counter-screens; run 1, dose range 1, at 100 µM (top of the series)
# Rat fibroblasts (CREF) [11] = assay: as above; conditions: CREF/GAPDH counter-screens; run 2, dose range 1, at 100 µM (top of the series)
# [12] = target: Protein Mdm4 (Homo sapiens) + E3 ubiquitin-protein ligase Mdm2 (Homo sapiens) (UniProt O15151+Q00987); assay: retested Mdm2-MdmX interaction blockers, confirmation, cell-based, luminescence, single concentration, set 2 (AID 504601;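 active = mean inhibition of the luminescence signal across two replicates at or above 26 percent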); conditions: SaOS-2 split-luciferase Mdm2/MdmX complementation, at 8 µM, stronger effect = higher value
# [13] = Apaf-1 inhibitors, single-dose retest, confirmation, biochemical, fluorescence, DEVD-Rh110, 20 µM (AID 504614;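 active = mean inhibition of at least 40% at 20 µM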;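 also: plate controls were DMSO wells for no effect and DEVD-CHO caspase inhibitor control wells for full effect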); conditions: reconstituted apoptosome, caspase-3 DEVD-Rh110 fluorescence; at 20 µM; stronger effect = higher value
# [14] = Rh110 fluorescence interference by putative Apaf-1 inhibitors, confirmation, artefact control for Apaf-1 inhibitor project, biochemical, 20 µM (AID 504615); conditions: quenched caspase reaction, at 20 µM, stronger effect = higher value
# [15] = fluorescence interference of Apaf-1 inhibitor hits, dose response, artefact control for Apaf-1 inhibitor project (AID 588538; call rule not given here); conditions: fluorescence interference counterscreen, Apaf-1 assay format
# [16] = target: Tumor necrosis factor receptor superfamily member 10B (Homo sapiens) (UniProt O14763); assay: caspase-8 TRAIL sensitization, hit retest, confirmation, cell-based, NB7+caspase-8, with/without TRAIL, luminescence panel (AID 651596; in the data active = activity above about 50%); conditions: NB7 neuroblastoma + caspase-8, TRAIL sensitization, luminescence viability, with TRAIL, mean of runs, at 10 µM, stronger effect = higher value
# [17] = as above; conditions: NB7 neuroblastoma + caspase-8, without TRAIL, luminescence viability, without TRAIL, mean of runs, at 10 µM
# [18] = Peg3 promoter reporter inhibitors, retest, confirmation, cell-based, HeLa, luciferase reporter, single concentration (AID 602417;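 active = at 20 µM dose, 40% or more inhibition averaged across four replicates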); conditions: HeLa PEG-Prom luciferase reporter, luminescence, overnight; at 20 µM; stronger effect = higher value
# Sequence of Protein Mdm4 (Homo sapiens) + E3 ubiquitin-protein ligase Mdm2 (Homo sapiens) (O15151 whole entry, looked up): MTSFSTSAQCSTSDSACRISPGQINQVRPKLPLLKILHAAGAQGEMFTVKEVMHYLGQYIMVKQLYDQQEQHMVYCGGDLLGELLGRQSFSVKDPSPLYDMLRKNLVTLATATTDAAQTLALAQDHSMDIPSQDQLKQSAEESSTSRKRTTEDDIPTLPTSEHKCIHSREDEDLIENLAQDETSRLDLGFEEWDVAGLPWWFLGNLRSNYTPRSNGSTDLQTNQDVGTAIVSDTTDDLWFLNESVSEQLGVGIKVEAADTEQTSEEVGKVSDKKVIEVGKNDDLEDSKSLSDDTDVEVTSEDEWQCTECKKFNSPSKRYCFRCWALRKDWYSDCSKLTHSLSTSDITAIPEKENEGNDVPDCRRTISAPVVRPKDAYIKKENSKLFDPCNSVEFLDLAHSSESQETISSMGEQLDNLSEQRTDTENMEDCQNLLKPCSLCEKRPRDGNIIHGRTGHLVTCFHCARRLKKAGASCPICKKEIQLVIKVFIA
# Sequence of Protein Mdm4 (Homo sapiens) + E3 ubiquitin-protein ligase Mdm2 (Homo sapiens) (Q00987 whole entry, looked up): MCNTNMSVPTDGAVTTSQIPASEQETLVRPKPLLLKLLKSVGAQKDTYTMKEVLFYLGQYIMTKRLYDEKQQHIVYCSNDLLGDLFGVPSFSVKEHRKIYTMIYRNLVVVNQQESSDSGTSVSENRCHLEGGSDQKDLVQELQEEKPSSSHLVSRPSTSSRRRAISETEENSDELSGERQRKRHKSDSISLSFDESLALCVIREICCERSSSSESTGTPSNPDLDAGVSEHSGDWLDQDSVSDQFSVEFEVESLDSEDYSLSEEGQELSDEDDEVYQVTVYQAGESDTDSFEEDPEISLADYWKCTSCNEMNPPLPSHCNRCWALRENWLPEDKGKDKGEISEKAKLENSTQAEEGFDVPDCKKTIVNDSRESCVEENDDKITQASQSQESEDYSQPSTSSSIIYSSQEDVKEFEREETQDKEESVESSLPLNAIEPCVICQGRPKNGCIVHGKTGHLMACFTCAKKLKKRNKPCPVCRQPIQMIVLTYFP
# Sequence of Tumor necrosis factor receptor superfamily member 10B (Homo sapiens) (O14763 whole entry, looked up): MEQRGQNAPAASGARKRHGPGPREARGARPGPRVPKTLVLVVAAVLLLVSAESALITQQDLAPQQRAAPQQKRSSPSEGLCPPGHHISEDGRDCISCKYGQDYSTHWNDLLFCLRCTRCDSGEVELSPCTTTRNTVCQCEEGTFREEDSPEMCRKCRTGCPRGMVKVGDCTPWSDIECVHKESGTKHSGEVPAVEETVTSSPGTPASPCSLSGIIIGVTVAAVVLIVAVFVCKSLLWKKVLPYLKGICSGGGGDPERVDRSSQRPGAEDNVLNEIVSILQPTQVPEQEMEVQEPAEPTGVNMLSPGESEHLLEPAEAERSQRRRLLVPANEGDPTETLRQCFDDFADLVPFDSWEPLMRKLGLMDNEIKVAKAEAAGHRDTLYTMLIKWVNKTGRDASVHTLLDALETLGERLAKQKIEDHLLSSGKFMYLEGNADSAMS
# Sequence of Carboxy-terminal domain RNA polymerase II polypeptide A small phosphatase 1 (Homo sapiens) (Q9GZU7 76-261 limits assumed): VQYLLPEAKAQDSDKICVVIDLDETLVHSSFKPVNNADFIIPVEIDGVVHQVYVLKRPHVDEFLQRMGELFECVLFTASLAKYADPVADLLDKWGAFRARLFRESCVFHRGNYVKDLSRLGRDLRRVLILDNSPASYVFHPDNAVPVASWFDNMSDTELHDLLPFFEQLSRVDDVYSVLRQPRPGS
# Sequence of 72 kDa type IV collagenase (Homo sapiens) (P08253 whole entry, looked up): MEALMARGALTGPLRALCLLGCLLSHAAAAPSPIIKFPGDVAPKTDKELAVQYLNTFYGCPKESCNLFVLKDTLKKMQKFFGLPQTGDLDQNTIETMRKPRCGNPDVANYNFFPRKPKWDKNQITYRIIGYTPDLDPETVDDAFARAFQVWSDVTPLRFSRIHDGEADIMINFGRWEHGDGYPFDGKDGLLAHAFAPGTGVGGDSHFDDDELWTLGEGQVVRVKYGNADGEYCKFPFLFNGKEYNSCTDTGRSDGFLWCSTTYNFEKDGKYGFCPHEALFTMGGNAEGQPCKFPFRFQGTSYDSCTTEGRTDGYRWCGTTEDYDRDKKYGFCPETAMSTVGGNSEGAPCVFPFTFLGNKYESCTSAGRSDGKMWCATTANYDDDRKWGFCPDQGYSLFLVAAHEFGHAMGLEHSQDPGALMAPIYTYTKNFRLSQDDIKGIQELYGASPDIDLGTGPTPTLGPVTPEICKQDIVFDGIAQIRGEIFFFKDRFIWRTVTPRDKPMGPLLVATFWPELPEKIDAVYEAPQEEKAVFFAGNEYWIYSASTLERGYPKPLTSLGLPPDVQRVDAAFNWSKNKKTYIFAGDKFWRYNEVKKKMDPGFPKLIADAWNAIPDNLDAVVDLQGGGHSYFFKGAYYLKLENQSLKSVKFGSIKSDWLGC
# Sequence of COP9 signalosome complex subunit 5 (Homo sapiens) (Q92905 whole entry, looked up, one chain of several): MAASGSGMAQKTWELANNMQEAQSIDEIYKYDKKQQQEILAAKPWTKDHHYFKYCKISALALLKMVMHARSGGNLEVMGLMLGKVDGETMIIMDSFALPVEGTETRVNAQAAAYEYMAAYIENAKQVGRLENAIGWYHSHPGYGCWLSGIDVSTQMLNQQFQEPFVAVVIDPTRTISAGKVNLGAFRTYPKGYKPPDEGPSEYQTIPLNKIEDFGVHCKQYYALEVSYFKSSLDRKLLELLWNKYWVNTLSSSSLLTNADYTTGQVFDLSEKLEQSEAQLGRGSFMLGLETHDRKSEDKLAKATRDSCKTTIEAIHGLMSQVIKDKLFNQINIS
# Sequence of Prothrombin (Bos taurus) (P00735 whole entry, looked up): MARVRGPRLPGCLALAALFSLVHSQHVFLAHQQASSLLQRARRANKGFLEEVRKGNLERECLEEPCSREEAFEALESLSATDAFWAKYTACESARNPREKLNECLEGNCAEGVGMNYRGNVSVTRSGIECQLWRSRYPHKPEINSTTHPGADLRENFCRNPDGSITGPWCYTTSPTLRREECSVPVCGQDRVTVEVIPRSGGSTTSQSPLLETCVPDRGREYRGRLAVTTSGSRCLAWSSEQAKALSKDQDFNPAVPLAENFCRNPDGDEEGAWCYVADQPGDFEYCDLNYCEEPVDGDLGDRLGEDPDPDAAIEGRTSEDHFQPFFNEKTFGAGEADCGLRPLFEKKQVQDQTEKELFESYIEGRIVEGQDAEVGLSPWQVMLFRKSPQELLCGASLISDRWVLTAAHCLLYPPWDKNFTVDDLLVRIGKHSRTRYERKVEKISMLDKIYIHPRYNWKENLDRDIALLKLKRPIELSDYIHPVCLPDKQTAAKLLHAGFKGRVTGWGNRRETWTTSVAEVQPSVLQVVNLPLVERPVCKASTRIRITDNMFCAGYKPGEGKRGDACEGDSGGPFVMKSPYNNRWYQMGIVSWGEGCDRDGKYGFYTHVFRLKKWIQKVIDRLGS
smiles,measurement,setting,value
Cc1ccsc1C(=O)OCC(=O)c1cc(C)n(CC2CCCO2)c1C (stereo not drawn),inhibition,[1],28.9% (active)
same,inhibition,[2],65.9% (active)
same,inhibition,[3],80.2% (active)
CSc1ccc(/C=N/NC(=O)c2cccc(Cl)c2)cc1,thermal shift relative to vanadate control,[4],9.78% (active)
O=c1c2cc(-c3ccccc3)sc2nc2n1N=C(c1cccs1)CS2,thermal shift relative to vanadate control,[4],11.4% (active)
O=C(Nc1nnc(S(=O)(=O)N2CCCCCC2)s1)c1cccc(Br)c1,inhibition,[5],77.4% (active)
same,inhibition,[6],83%
same,inhibition,[7],68.3%
COc1cc(/C=C(\C#N)c2nc3ccccc3[nH]2)ccc1O,inhibition,[8],78.1% (active)
same,inhibition,[9],-18.3% (inactive)
same,inhibition,Prothrombin (Bos taurus),62.2% (active)
Cc1ccc2nc(-c3ccc(Br)cc3)cn2c1,inhibition,Rat fibroblasts (CREF) [10],93.6%
same,inhibition,Rat fibroblasts (CREF) [11],85.5%
CCCCCCCCCCOC(=O)Cn1c(COc2ccc(C)cc2)[n+](C)c2ccccc21,inhibition,[12],103% (active)
same,inhibition,[13],81.3% (active)
same,activation (fluorescence interference),[14],25.8% (inactive)
same,IC50,[15],> 100 µM (inactive)
O=C(Cc1cc(=O)[nH][nH]1)N/N=C/c1ccccc1[N+](=O)[O-],inhibition,[13],5.01% (inactive)
same,activation (fluorescence interference),[14],0.43% (inactive)
Cc1ccc2nc(N3CCN(C(=O)c4ccco4)CC3)sc2c1,inhibition,[13],15.7% (inactive)
same,activation (fluorescence interference),[14],-1.75% (inactive)
CCOC(=O)/C(=C\c1ccc([N+](=O)[O-])cc1)C(=O)c1cc(C(C)=O)c(Nc2ccccc2)s1,inhibition,[12],100% (active)
same,activity,[16],95.3%
same,activity,[17],95.6%
Cc1cccc(NC(=O)c2nc(S(=O)(=O)Cc3ccccc3)ncc2Cl)c1,inhibition,[12],103% (active)
same,inhibition,[18],98.3% (active)
same,inhibition,[5],96.7% (active)
same,inhibition,[2],100% (active)
same,inhibition,[3],103% (active)
same,inhibition,[6],86.6%
same,inhibition,[7],95.1%
same,activity,[16],55.2%
same,activity,[17],98.5%
